# KLF5 inhibitor = inhibitors of KLF5 expression; inhibition, % at 5 µM; AID 1700; DLD-1 KLF5 promoter-luciferase reporter, luminescence; actives 0.23% (n = 290,000);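 active = inhibition above a per-plate limit of that plate's mean compound inhibition plus 3 SD, cut at about 60% in these data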;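 note: 0% = DMSO wells and 100% = LY294002 at 200 µM; higher means less KLF5 promoter-driven luciferase light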
# CSC inhib = blocks cancer stem cells; cancer stem cell-like cells viability, luminescence; inhibition, % at 7.5 µM; actives 1.1% (n = 300,000); AID 2717; in the data active = inhibition above about 75%; inconclusive = no clear call, values can overlap the other calls; tested in HMLE shEcad cells
# SKKanGAS inh = inhibitors of SKKanGAS S. pyogenes growth in kanamycin (SK-promoter or general growth effect). BacTiter-Glo, 6 h. AID 1662. inhibition, % at 7.5 µM. actives 1.3% (n = 300,000);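 active = mean replicate score, as percent of positive control median, at least 50; inconclusive = mean below 50 but one replicate at or above 50; inactive = mean and every replicate below 50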;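 note: strain carries kanamycin resistance gene driven by streptokinase promoter and grows in 40 µg/ml kanamycin; loss of luminescence reflects streptokinase promoter inhibition or plain growth inhibition; 0% = median of DMSO wells and 100% = positive control at its reference dose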
# IEC-6 cytotox = counter-screen for KLF5 inhibitors: cytotoxicity in IEC-6 cells; IEC-6 cytotoxicity, luminescence viability; actives 0.78% (n = 290,000); inhibition, % at 5 µM;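 note: 0% = plate median of test compound wells and 100% = cytotoxic reference compound wells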
# aSyn 5UTR inh = 5' untranslated region of α-synuclein, MLPCN primary screen; alpha-synuclein 5'UTR reporter, inhibitor activity; inhibition, % (tested at 7.5 µM); actives 0.82% (n = 300,000); AID 1813; in the data active = inhibition above about 60%; inconclusive = no clear call, values can overlap the other calls;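 note: H4 neuroglioblastoma cells stably carrying SNCA 5'UTR luciferase fusion; 0% = DMSO wells and 100% = positive control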
# IEC-6 cytotox cf = confirmation of cytotoxic compounds in rat IEC-6 intestinal epithelial cells; AID 1907; inhibition, % at 5 µM; actives 63% (n = 1,900); shares compounds with IEC-6 cytotox; IEC-6 rat intestinal epithelial viability, luminescence;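 note: 0% = vehicle and 100% = reference cytotoxic drug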
# * = called active by the depositor; u = inconclusive; x = no result given. The list is not random: actives were taken first. Their share in the collection is about 3%. Cut-off read from the data, not from the text of the source, unless noted: active = inhibition above about 22%; inactive = the rest.
SMILES,KLF5 inhibitor,CSC inhib,SKKanGAS inh,IEC-6 cytotox,aSyn 5UTR inh,IEC-6 cytotox cf
COCCNC(=O)c1cccc(OC2CCN(C(C)COc3ccccc3)CC2)c1 (stereo not given),-32,-15,-3,0,9,x
CCOc1cc(/C=C(\C#N)C(=O)NCc2cccnc2)ccc1O,-16,-3,-11,7,-37,x
CCOC(=O)N=Nc1c2ccccc2c2nc3no[nH]c3nc12,1,x,9,100*,119*,102*
COC(=O)c1ccc(C)c(NS(=O)(=O)c2ccc(OC)cc2)c1,53,56,5,87*,82*,59*
CNc1nc(Nc2ccc(C)c(Cl)c2)c2cnn(C)c2n1,-35,6,-2,-1,31,x
Cc1cc(C)cc(NC(=O)Cc2ccc(S(=O)(=O)N3CCCC3)s2)c1,x,-12,x,x,x,x
Cc1ccccc1C(=O)N/N=C/c1cccc2ccccc12,-65,5,3,3,-72,x
C/C(=N\NC(=S)NCc1ccccc1)c1ccc(Br)cc1,-33,19,-4,-4,6,x
O=C(CCN1C(=O)/C(=C/c2cccs2)SC1=S)Nc1ccccc1O,-52,12,10,1,-8,x
COc1cc2nc(=S)n3[nH]c(CCn4nc(C)cc4C)nc3c2cc1OC,10,-2,51*,53*,8,8
O=C(Nc1ccccc1C(F)(F)F)c1cc2ncc(CCCl)cn2n1,-10,12,2,1,-81,x
COc1cc(/C=N/Nc2ccccc2[N+](=O)[O-])cc(OC)c1O,-39,19,-3,10,-57,x
COc1ccc(NC(=O)C2CCCN2C(=O)NC2CCCCC2)cc1 (stereo not given),-20,0,-2,-1,-1,x
CN(CC(=O)NCc1ccco1)S(=O)(=O)c1ccc(F)cc1,-10,-4,-4,5,4,x
O=C(CN1C(=O)C2CC=CCC2C1=O)Nc1nnc(SCc2c(Cl)cccc2Cl)s1 (stereo not given),23,-3,26,-7,13,x
O=C(O)CSc1cc(NS(=O)(=O)c2ccc(Br)cc2)c2ccccc2c1O,-52,36,15,54*,16,-3
CC(C)(C)c1ccc(C(=O)Nc2ccc(C(=O)NCc3cccnc3)cc2)cc1,20,3,-6,98*,57,91*
O=C(CN1CCN(Cc2ccccc2)CC1)N=Nc1c(O)[nH]c2ccccc12,-8,9,2,23*,50,6
CC(C)n1cc(C(=O)NC2CC(C)(C)Cc3c2cnn3-c2ccccc2)cn1 (stereo not given),-24,-3,-2,7,15,x
O=C(Nc1ccc(-c2csc(Nc3ccc(Cl)cc3)n2)cc1)c1cccc(C(F)(F)F)c1,x,-14,5,x,4,x
CNC(=O)NC(=O)CSc1nc2sccc2c(=O)n1-c1ccccc1,-7,0,1,-5,20,x
COC(=O)c1cccc(Nc2ncnc3ccc(C)cc23)c1,-34,-5,-10,2,-88,x
CC(=O)[C@H]1[C@H]([C@H](O)[C@H](O)CO)O[C@](O)(C(=O)O)C[C@@H]1O,x,-4,x,x,x,x
CCCC(=O)Nc1nc2ccc(NC(=O)c3ccccc3F)cc2s1,36,39,6,75*,37,55*
COc1ccc(CN(C)c2ncnc3sccc23)c(OC)c1OC,32,77*,-4,23*,-9,10
SMILES,KLF5 inhibitor,CSC inhib,SKKanGAS inh,IEC-6 cytotox,aSyn 5UTR inh,IEC-6 cytotox cf
CCOc1ccc(NC(=O)c2cccc3ccccc23)cc1,-17,38,5,22*,-318,14
CCOc1ccc(N(Cc2cc3ccc(C)cc3[nH]c2=O)S(=O)(=O)c2ccccc2)cc1,25,-14,16,22*,-35,-6
COc1ccc(C2=NN(C(=O)c3cccs3)C(O)(C(F)(F)F)C2)cc1 (stereo not given),-6,5,1,54*,30,41*
S=c1[nH]nc(C2CCCCC2)n1/N=C/c1ccc(Cl)cc1,-7,8,5,0,32,x
CCn1c(-c2ccc(N(C)C)cc2)nc2ccccc21,-89,6,15,30*,-97,6
CCOC(=O)c1cnc(-c2ccccc2O)nc1Cl,-44,-3,6,-4,-18,x
CC(C)c1ccc(C(C)NC(=S)NC2CCCCC2)cc1 (stereo not given),-20,-12,38,-6,21,x
Cc1ccc(Nc2nc3c(c(=O)[nH]c(=O)n3C)n2Cc2ccc(F)cc2)cc1,-25,x,-13,3,20,x
Cc1ccsc1/C=N/NC(=O)c1cc(-c2ccncc2)nc2ccccc12,61,78*,3,72*,67*,58*
CCCN(CCC)c1nc(-c2ccccn2)nc2ccccc12,34,34,97*,93*,-45,33*
Cc1ccc2[nH]c(-c3ccccc3)cc(=O)c2c1,57,11,6,88*,89*,57*
COc1ccc(OCc2cc(C(=O)NC3CCOC(C)(C)C3)no2)c2ccccc12 (stereo not given),-32,12,17,42*,-183,1
COc1ccc(/C=N/NC(=O)c2cc(C34CC5CC(CC(C5)C3)C4)[nH]n2)cc1OC,18,53,4,0,6,x
O=C(O)c1ccc(N/N=C/c2ccc(-c3ccc(Br)cc3)o2)cc1,-27,8,u,28*,-25,28*
COc1cccc(C(=O)COc2ccc3c(C)cc(=O)oc3c2)c1,-34,44,-9,28*,-106,18
COc1ccc(OC)c(NC(=O)c2nc(S(=O)(=O)Cc3ccccc3)ncc2Cl)c1,45,106*,-12,75*,99*,6
Cc1cccc(-n2c(O)c(C=NC3CCS(=O)(=O)C3)c3ccccc3c2=O)c1C (stereo not given),-8,-5,36,-1,-3,x
O=C(COC(=O)CNC(=O)c1ccccc1F)Nc1cccnc1Cl,-15,-12,2,-2,-3,x
COC(=O)c1cccc(/C=N/NC(N)=S)c1O,54,-1,-12,49*,-17,12
O=C(Nc1ccc(F)cc1)c1nc(S(=O)(=O)Cc2ccccc2)ncc1Cl,18,108*,-6,91*,67*,12
CC1(C)CC(N2CCCC2)=CC(=[N+]2CCCCC2)C1,-12,-19,-1,23*,-56,33*
COc1cc2cc(-c3ccc(O)cc3O)nc(C)c2cc1OC,10,23,1,22*,-116,16
COc1cc(OC)cc(-c2sc3ccc(OC)cc3c2C#CC(C)(C)O)c1,x,-6,x,x,x,x
Cc1ccc(-c2nc3cc(N)ccc3o2)cc1Br,-158,23,-9,0,-54,x
Cc1noc(C)c1S(=O)(=O)N1CCCC1C(=O)O (stereo not given),-29,x,2,-5,-21,x
C/C(=N\Nc1nc2ccccc2[nH]1)c1cc2ccccc2o1,-6,20,-7,10,-138,x
Clc1cccc2c1Sc1ccccc1CC2N1CCNCC1 (stereo not given),1,-6,-3,23*,-1,9
Cc1cccc(NC(=O)Cn2cc(C(=O)C3CC3)c3ccccc32)c1C,-12,-3,-6,29*,-11,16
